CYP2C9 inh: blockers of cytochrome P450 2C9 activity – biochemical, luminescence, ADME assay, primary screen; inhibition, % at 5 µM; AID 777, 2007; 20% of 96,000 active; CYP2C9 Supersomes, luciferin-H conversion; P11712;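 active = blocking of liver enzyme CYP2C9 beyond about 50% at 5 µM, limit read from the data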
Cav3 T inh: Cav3.2 calcium influx blockers – cell-based, Fluo-4 calcium fluorescence, FDSS, MLSMR library, primary screen. Cav3.2-expressing cells; hits give low values. B-score at 10 µM. 4% of 100,000 active;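 active = single-dose well whose peak fluorescence ratio is a statistical outlier from its plate by either plate-standardised score or position-corrected B-score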
CYP2C19 inhib: blockers of cytochrome P450 2C19 activity – biochemical, luminescence, ADME assay, primary screen; P33261; CYP2C19 Supersomes, luciferin-H EGE luminescence, 30 min; inhibition, % at 5 µM; 21% of 96,000 active; AID 778, 2007;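 active = CYP2C19 inhibition above a set limit at 5 µM in the primary screen, cut at about 50% in these data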;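 note: plate controls were negative control wells for no effect and 2.5 mM tranylcypromine positive control for full effect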
Target sequence (P33261 whole entry, looked up): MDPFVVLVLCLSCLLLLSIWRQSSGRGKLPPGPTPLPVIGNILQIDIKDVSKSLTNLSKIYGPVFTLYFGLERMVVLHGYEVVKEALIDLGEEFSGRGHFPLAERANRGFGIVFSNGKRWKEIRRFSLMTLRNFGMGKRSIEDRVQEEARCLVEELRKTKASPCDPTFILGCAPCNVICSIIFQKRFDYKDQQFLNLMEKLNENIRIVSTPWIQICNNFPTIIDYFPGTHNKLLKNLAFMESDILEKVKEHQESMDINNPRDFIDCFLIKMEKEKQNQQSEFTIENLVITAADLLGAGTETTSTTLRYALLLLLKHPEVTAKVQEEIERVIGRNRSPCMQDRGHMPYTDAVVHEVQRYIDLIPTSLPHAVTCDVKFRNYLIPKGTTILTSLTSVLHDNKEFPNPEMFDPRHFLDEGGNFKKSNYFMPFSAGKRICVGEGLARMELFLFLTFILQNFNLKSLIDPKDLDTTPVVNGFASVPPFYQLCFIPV
CYP2C9 act: human CYP2C9 activators, primary screen, biochemical, luminescence | 1.4% of 96,000 active | AID 1024, 2008 | activation factor at 5 µM | Cytochrome P450 2C9 (Homo sapiens), P11712 | recombinant CYP2C9, luciferin-H conversion; hits give high values; factor 1 = untreated enzyme, 0 = blocked;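 active = activation factor of 2 or more for CYP2C9 at a 5 µM dose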;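 note: 0 = sulfaphenazole-blocked wells and 1 = vehicle-only wells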
CYP2C19 activ: human CYP2C19 activators, primary screen, biochemical, luminescence; activation factor at 5 µM; recombinant CYP2C19, luciferin-H EGE luminescence; hits give high values; 0 = fully inhibited enzyme, 1 = untreated enzyme; 96,000 tested, under 10 active;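 active = activation factor of at least 2 at 5 µM in the primary screen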;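 note: 0 = wells with 2.5 mM tranylcypromine and 1 = vehicle-only wells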
Active calls of the source: *. Only some compounds are listed: those with a hit (about 27% of all), similar ones and a draw of the others.

c1ccc2c(c1)nc(-c1ccncc1)n1nnnc21 was read as Cav3 T inh 0.57.
`CCc1sc(NC(=O)COC)nc1-c1ccccc1` gave CYP2C9 inh 57*, Cav3 T inh 0.44, CYP2C19 inhib 75*, CYP2C9 act 0.4 and CYP2C19 activ 0.2.
Screening N#Cc1c(N)oc(-c2ccc3c(c2)OCO3)c1-c1ccc2c(c1)OCO2 returned CYP2C9 inh 87*, Cav3 T inh -0.32, CYP2C19 inhib 96*, CYP2C9 act 0.1 and CYP2C19 activ 0.
For CCN(CC)S(=O)(=O)c1ccc(NC(=O)C2COc3ccccc3O2)cc1 (stereo not drawn) the results were CYP2C9 inh 72*, Cav3 T inh -2.2, CYP2C19 inhib 23, CYP2C9 act 0.3 and CYP2C19 activ 0.8.
CCn1c(SCC(=O)c2ccccc2)nc2c(c1=O)SC(C)C2 (stereo not drawn) was read as CYP2C9 inh 90*, Cav3 T inh -0.76, CYP2C19 inhib 38, CYP2C9 act 0.1 and CYP2C19 activ 0.6.
`Cc1occc1-c1nnc(SCC(=O)N2CCCc3ccccc32)n1Cc1ccco1` gave CYP2C9 inh 50*, Cav3 T inh -3.3, CYP2C19 inhib 67*, CYP2C9 act 0.5 and CYP2C19 activ 0.3.
Screening COc1cccc(C2C(C(=O)c3sc(C)nc3C)=C(O)C(=O)N2CCN(C)C)c1OC (stereo not drawn) returned CYP2C9 inh -5, CYP2C19 inhib 2, CYP2C9 act 1.1 and CYP2C19 activ 1.
For Cc1ccc(S(=O)(=O)N2CCN(C(=O)c3nn(C(C)C)c(=O)c4ccccc34)CC2)cc1C the results were CYP2C9 inh 59*, Cav3 T inh 0.26, CYP2C19 inhib 38, CYP2C9 act 0.4 and CYP2C19 activ 0.6.
For CCCc1c(-c2ccc(O)cc2)nn(-c2ccc(O)cc2)c1-c1ccc(O)cc1 the results were Cav3 T inh -2.3.
`CC(=O)OCC(=O)NCC(=O)c1c[nH]c2ccccc12` gave Cav3 T inh 0.34.
Screening O=C(CN1C(=O)COc2ccccc21)c1cccc(Cl)c1 returned CYP2C9 inh 93*, Cav3 T inh -2.4, CYP2C19 inhib 99*, CYP2C9 act 0.1 and CYP2C19 activ 0.
For CCOc1ccc(-n2cc(C(=O)Nc3cccc(C)n3)c3cc(OC)c(OC)cc3c2=O)cc1 the results were Cav3 T inh -0.017.
CCNc1nc(OCCNS(=O)(=O)c2cc(C)ccc2C)nc(N(C)C)n1 was read as CYP2C9 inh 18, Cav3 T inh 0.73, CYP2C19 inhib 58*, CYP2C9 act 0.8 and CYP2C19 activ 0.4.
For CCc1sc(N(C(=O)Cc2ccccc2)c2ccc(F)cc2)nc1-c1ccccc1 the results were CYP2C9 inh 51*, Cav3 T inh -5.3*, CYP2C19 inhib 86*, CYP2C9 act 0.5 and CYP2C19 activ 0.1.
For CCC(Sc1nc2ccc(N)cc2s1)C(=O)Nc1nccs1 (stereo not drawn) the results were CYP2C9 inh 62*, Cav3 T inh 0.25, CYP2C19 inhib 77*, CYP2C9 act 0.4 and CYP2C19 activ 0.2.
Cc1ccc(N(CC(=O)NCc2ccc3c(c2)OCO3)S(=O)(=O)c2c(C)noc2C)cc1 was read as CYP2C9 inh 57*, Cav3 T inh -0.42, CYP2C19 inhib 98*, CYP2C9 act 0.4 and CYP2C19 activ 0.
For Cc1occc1-c1nnc(SCC(=O)Nc2ccc(F)cc2)n1Cc1ccccc1 the results were CYP2C9 inh 72*, Cav3 T inh -6.2*, CYP2C19 inhib 26, CYP2C9 act 0.3 and CYP2C19 activ 0.7.
CC(NC(=O)Cc1cccs1)C(c1cccs1)N1CCOCC1 (stereo not drawn) was read as Cav3 T inh 1.5.
`O=C(c1c(F)cccc1F)N1CCN(c2cccc(C(F)(F)F)c2)CC1` gave CYP2C9 inh 80*, Cav3 T inh -2.7, CYP2C19 inhib 94*, CYP2C9 act 0.2 and CYP2C19 activ 0.1.
`CCOc1ccc(N2C(=O)/C(=C/c3cccs3)N(CC(=O)OC)C2=S)cc1` gave CYP2C9 inh -2, Cav3 T inh -0.05, CYP2C19 inhib 22, CYP2C9 act 1 and CYP2C19 activ 0.8.
`O=C(c1ccccc1S(=O)(=O)NCc1ccccc1)N1CCCCC1` gave CYP2C9 inh 48, Cav3 T inh -1.2, CYP2C19 inhib 89*, CYP2C9 act 0.5 and CYP2C19 activ 0.1.
COCC(C)NC(=O)c1cc(-c2ccc(OC)c(OC)c2)on1 (stereo not drawn) was read as CYP2C9 inh -20, Cav3 T inh 0.42, CYP2C19 inhib 5, CYP2C9 act 1.2 and CYP2C19 activ 1.
Cc1cccc(Oc2nc(-c3cccc([N+](=O)[O-])c3)nc3ccccc23)c1C was read as CYP2C9 inh 11, Cav3 T inh -1.2, CYP2C19 inhib -2, CYP2C9 act 0.9 and CYP2C19 activ 1.
Screening CN(C)c1nc(N2CCN(c3ccccc3)CC2)c(C#N)c(=O)o1 returned CYP2C9 inh -94, Cav3 T inh 0.77, CYP2C19 inhib 97*, CYP2C9 act 1.9 and CYP2C19 activ 0.
Screening N#C/C(=C\c1cc([N+](=O)[O-])c(N2CCOCC2)cc1N1CCOCC1)c1nc2ccccc2[nH]1 returned CYP2C9 inh 97*, Cav3 T inh -0.49, CYP2C19 inhib 91*, CYP2C9 act 0 and CYP2C19 activ 0.1.
`COc1ccc(/C(C#N)=C/c2c(-c3ccc(Cl)cc3)nc3c(C)cccn23)cc1` gave CYP2C9 inh 57*, Cav3 T inh -5.8*, CYP2C19 inhib 52*, CYP2C9 act 0.4 and CYP2C19 activ 0.5.
For Cc1ccc(-c2csc(N(Cc3ccccc3)C(=O)COc3ccccc3)n2)cc1 the results were CYP2C9 inh 31, Cav3 T inh -0.6, CYP2C19 inhib 7, CYP2C9 act 0.7 and CYP2C19 activ 0.9.
Cc1c(C#N)c2ccccc2n1CC(=O)NCCc1c[nH]c2ccccc12 was read as CYP2C9 inh 42, Cav3 T inh -0.036, CYP2C19 inhib 41, CYP2C9 act 0.6 and CYP2C19 activ 0.6.
`Cc1ccc(S(=O)(=O)NCCOc2nc(N(C)C)nc(N3CCOCC3)n2)cc1` gave CYP2C9 inh 40, Cav3 T inh 0.57, CYP2C19 inhib 14, CYP2C9 act 0.6 and CYP2C19 activ 0.9.
O=S(=O)(c1ccc(N2CCCC2c2nc3ccccc3s2)nc1)N1CCOCC1 (stereo not drawn) was read as CYP2C9 inh 86*, Cav3 T inh 1.5, CYP2C19 inhib 89*, CYP2C9 act 0.1 and CYP2C19 activ 0.1.

Screening data: PubChem, several laboratories
